Among the data in the OligoGym collection are sensor-assay potency score (higher = more potent) values, retold here.
Further: reference of the scale not given here.

One test deals with DNAJC13. The test can be described thus: pooled miR-30 sensor sort-seq; sequence = guide strand. The following applies: shRNA.
Turning to TATCTTTCAGTTCTTCTCGTGT, the sensor-assay potency score (higher = more potent) is -0.0145.

The sequence TTGTTGTGTAGAAACATGCCAG had a sensor-assay potency score (higher = more potent) of -0.232.

TATCTTGTCCTTTTGTCTCTTC came in with a sensor-assay potency score (higher = more potent) of 0.492.

For the sequence TTCAATTACATTGCTTTGCAGT, the sensor-assay potency score (higher = more potent) was -0.243.

The sequence TTGATTATTTTTGTACTCGATG returned a sensor-assay potency score (higher = more potent) of -0.943.

In turn, TTGTCTCTAACATGCATCCGAT gave a sensor-assay potency score (higher = more potent) of -1.12.

Regarding TTGTGCTACTAATTCACTCTGC, the sensor-assay potency score (higher = more potent) turned out to be 0.635.

TACTAATTCACTCTGCTCCTTC yielded a sensor-assay potency score (higher = more potent) of 0.364.

In turn, TTGAATTGCAGAACATATCCAG yielded a sensor-assay potency score (higher = more potent) of 0.63.

In turn, TTAAGGAAGAGAATCAACCTAT displayed a sensor-assay potency score (higher = more potent) of -0.138.

On to TAGACCAACAGTATCTGCTCGC, for which the sensor-assay potency score (higher = more potent) amounted to 0.515.

The target in a further test is DNAJC19. The test is described as above. As to conditions: shRNA.
The sequence TTAAAAGCATAATTCGTCGATG displayed a sensor-assay potency score (higher = more potent) of -0.449.

As for TTTAAAAGCATAATTCGTCGAT, the sensor-assay potency score (higher = more potent) turned out to be 0.123.

TTTATTAGTGTATAAATTCTAA gave a sensor-assay potency score (higher = more potent) of -0.615.

As for ATGAACAATATTTCTATTCAGA, the sensor-assay potency score (higher = more potent) is -0.967.

As for TTCAGTTTTGCTAACAGGGTTT, the sensor-assay potency score (higher = more potent) was -0.256.

Consider TTGATATTGAGAACATTTCAGT, for which the sensor-assay potency score (higher = more potent) was -0.702.

In turn, TTTTTTAAAATTGTAGCTCTGA had a sensor-assay potency score (higher = more potent) of 0.364.

In turn, TAAACAAGAAAATTATACCAAG yielded a sensor-assay potency score (higher = more potent) of -1.18.

Take TAAAATTGTAGCTCTGAGGCAT: the sensor-assay potency score (higher = more potent) came out at 0.463.

In turn, TTCACTTTTAAATACAAGGTTC registered a sensor-assay potency score (higher = more potent) of -0.645.

For the sequence TAAATCTTTAGCTTCATTGATT, the sensor-assay potency score (higher = more potent) is -0.54.

The sequence TTCGTCGATGAGCATCTCTTAT gave a sensor-assay potency score (higher = more potent) of -1.36.

The target in a further test is DNAJC4. The test is described as above. The following applies: shRNA.
TTGTCGCTCCTGCTGAAGGATG came in with a sensor-assay potency score (higher = more potent) of -1.56.

In turn, TTTGGTGGGCAGACTTGTCATG registered a sensor-assay potency score (higher = more potent) of -0.548.

In the case of TTCATCCATGAAGTTAAGGTGC, the sensor-assay potency score (higher = more potent) is -0.818.

On to TAGCCGTTGTCGCTCCTGCTGA, for which the sensor-assay potency score (higher = more potent) is -1.23.

Take TTAACTTCCTCAGTGCTGGCAC: the sensor-assay potency score (higher = more potent) was 0.72.

As to TTGTCATGGACTGTGGTTCGTG, the sensor-assay potency score (higher = more potent) is -0.505.

TTGTTTGTGTTGCTGCTGCCTC had a sensor-assay potency score (higher = more potent) of -0.896.

TAGAAGGCTGTGATGATCCGAT came in with a sensor-assay potency score (higher = more potent) of 0.303.

In turn, TGCATCTGCTTCACCTTCCTGA yielded a sensor-assay potency score (higher = more potent) of -0.639.

Regarding TCGCTCAGCTCCACAAAGCGGC, the sensor-assay potency score (higher = more potent) is -1.13.

Regarding TTTGGGGGACTACCTGAGCGGA, the sensor-assay potency score (higher = more potent) is -1.85.

For TTGGGGGACTACCTGAGCGGAG, the sensor-assay potency score (higher = more potent) was -1.16.

A further test concerns the target DNAJC8. The test is described as above. As to conditions: shRNA.
Sequence TTTCTAACCATCACAATTCAGT registered a sensor-assay potency score (higher = more potent) of -0.77.

The sequence TTTTTCGAAGTTAGAACCGAGT displayed a sensor-assay potency score (higher = more potent) of -0.8.

TTTCTTCATCTGTAACTTCAGG displayed a sensor-assay potency score (higher = more potent) of -0.78.

TTGTCTGTTTATATACAGCTTG yielded a sensor-assay potency score (higher = more potent) of -0.738.

Take TTTATATACAGCTTGTTTGAAC: the sensor-assay potency score (higher = more potent) is -0.768.
